In PubChem BioAssay (Tox21):
Records with an inconclusive call do not appear. A number with no mark means an inactive call. The call rests on the fitted dose curve; in most records, active means well fitted inhibition curve with a large enough effect in the signal ratio in the repeat runs (not every such curve was filed as active); inconclusive means weak or mixed curves, or effect the other way; inactive means no such curve, though single readings can be large or run the other way; the % refers to the signal ratio.

What follows are compounds tested against Peroxisome proliferator-activated receptor delta (Homo sapiens) (UniProt Q03181) (assay: qHTS assay to identify small molecule antagonists of the peroxisome proliferator-activated receptor delta (PPARd) signaling pathway (AID 743215;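 further: cells stimulated with agonist L165041 at 300 nM final during compound exposure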)). Details: HEK293H PPARd-UAS-bla, beta-lactamase FRET ratio, antagonist, 17 h; series mostly up to 62 µM; ratio activity, negative = inhibition: at the top concentration.
Text: U.S. Tox21 Program National Center for Advancing Translational Sciences [NCATS] NIH Chemical Genomics Center [NCGC] U.S. Environmental Protection Agency [EPA] National Institutes of Environmental Health Sciences [NIEHS] National Toxicology Program [NTP] U.S. Food and Drug Administration [FDA] Tox21 Assay Overview: The peroxisome proliferator-activated receptors (PPARs) are lipid-activated transcription factors of the nuclear receptor superfamily with three distinct subtypes namely PPAR alpha, PPAR delta (PPARd) and PPAR gamma. All these subtypes heterodimerizes with Retinoid X receptor (RXR) and have different physiological functions. […] To identify the compounds that inhibit PPAR-delta signaling, GeneBLAzer PPAR delta UAS-bla HEK293H cell line (Invitrogen, Carlsbad, CA, USA) containing a beta-lactamase reporter gene under the control of an Upstream Activator Sequence (UAS) was used to screen the Tox21 compound library.
Tox21 Assay Protocol Summary: PPARd-bla cells were dispensed at 3000 cells/5uL/well in 1536-well black wall/clear bottom plates using a Multidrop Combi (Thermo Fisher Scientific, Waltham, MA) dispenser. After the assay plates were incubated at 37 C and 5% CO2 for 5 h, 23 nL of compounds dissolved in DMSO, positive controls or DMSO only was transferred to the assay plate by a Pintool station (Kalypsys, San Diego, CA), followed by addition of 1ul L165041 (300 nM, final concentration in the wells). The assay plates were incubated at 37 C for 17 h, and then 1 uL of LiveBLAzerTM B/G FRET substrate was added using a Bioraptr Flying Reagent Dispenser (FRD) workstation (Beckman Coulter, Indianapolis, IN, USA). The assay plates were incubated at room temperature for 2 h and fluorescence intensity was measured by an Envision plate reader (PerkinElmer, Shelton, CT).
On the % scale 0 is the no-effect control and ±100 the full control effect.

Peroxisome proliferator-activated receptor delta (Homo sapiens), sequence (Q03181 whole entry, looked up): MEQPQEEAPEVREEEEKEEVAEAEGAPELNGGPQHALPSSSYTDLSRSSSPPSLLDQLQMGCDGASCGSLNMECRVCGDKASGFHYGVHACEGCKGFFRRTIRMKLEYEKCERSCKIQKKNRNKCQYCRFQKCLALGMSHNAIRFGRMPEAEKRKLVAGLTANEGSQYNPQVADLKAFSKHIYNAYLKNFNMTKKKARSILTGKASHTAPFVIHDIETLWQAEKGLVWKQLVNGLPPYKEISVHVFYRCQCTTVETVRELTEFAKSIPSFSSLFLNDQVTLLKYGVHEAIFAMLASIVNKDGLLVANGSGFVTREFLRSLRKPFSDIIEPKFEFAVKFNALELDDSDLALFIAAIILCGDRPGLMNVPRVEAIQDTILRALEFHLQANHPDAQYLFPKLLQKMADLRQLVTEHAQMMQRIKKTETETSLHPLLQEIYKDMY

Compared with `O=[N+]([O-])c1ccc(Cl)cc1Cl`, `Cc1ccc2ccccc2c1[N+](=O)[O-]` is lower in “ratio activity, negative = inhibition” value: 8.16% for the first, -0.676% for the second.

Compared with `CNc1ccccc1`, `OCC(O)c1ccccc1` (stereo not given) is lower in “ratio activity, negative = inhibition” value: 10.8% for the first, 2.7% for the second.

Compared with `CC(C)(Cc1c[nH]c2ccccc12)NCC(O)COc1ccccc1C#N` (stereo not given), `CC(COc1ccccc1)NC(C)C(O)c1ccc(O)cc1` (stereo not given) is higher in “ratio activity, negative = inhibition” value: -11.7% for the first, 4.76% for the second.

Compared with `Clc1ccccc1-c1nc(-c2ccncc2)no1`, `O=C1c2ccccc2C(=O)c2c1ccc(O)c2O` is higher in “ratio activity, negative = inhibition” value: -1.79% for the first, 11.8% for the second.

First: CCc1ccc(C(=O)C(C)CN2CCCCC2)cc1 (stereo not given)
Second: CC(C)(C)c1ccc(CCC=O)cc1
The “ratio activity, negative = inhibition” value of the first is lower: -0.389% for the first, 16.4% for the second.

Compared with `CCCC1CCCC(=O)O1` (stereo not given), `CC1(C)[C@@H]2CC[C@]3(C2)[C@@H]1C(=O)CCC3(C)C` is higher in “ratio activity, negative = inhibition” value: -10.6% for the first, 8.22% for the second.

Compared with `C[C@@H](O)[C@H]1C(=O)N2C(C(=O)O)=C(S[C@@H]3CN[C@H](CNS(N)(=O)=O)C3)[C@H](C)[C@H]12`, `CC[C@H](NC(C)C)[C@H](O)c1ccc(O)c2[nH]c(=O)ccc12` is higher in “ratio activity, negative = inhibition” value: 2.93% for the first, 6.43% for the second.

First: N#C[C@@H]1CC(F)(F)CN1C(=O)CNC1CC2CCC(C1)N2c1ncccn1 (stereo not given in full)
Second: CO[C@@H]1COCC[C@@H]1N[C@@H]1CC[C@@](C(=O)N2CCc3ncc(C(F)(F)F)cc3C2)(C(C)C)C1
The “ratio activity, negative = inhibition” value of the first is lower: -15.2% for the first, -1.5% for the second.

Going from `CCC(CC)C(=O)O` to `CCC(C)CCCC(C)(C)O` (stereo not given), the “ratio activity, negative = inhibition” value falls from 4.63% to -6.14%.

Going from `Clc1cc(Cl)c2c(c1)N=C1CCCCCN1C2` to `Nc1nc(Cl)nc2c1ncn2[C@H]1C[C@H](O)[C@@H](CO)O1`, the “ratio activity, negative = inhibition” value rises from -2.39% to 18.5%.

First: CCCCCCCCOCCCN
Second: CCCCCCCCCCCCCCCCN
The “ratio activity, negative = inhibition” value of the first is lower: -13.2% for the first, -4.9% for the second.

Compared with `O=C(OC1C[C@H]2CC[C@@H](C1)[N+]21CCCC1)C(O)(c1ccccc1)c1ccccc1` (stereo not given in full), `C(/C=C/C=C/Nc1ccccc1)=Nc1ccccc1` is higher in “ratio activity, negative = inhibition” value: 0.0803% for the first, 15.4% for the second.

Compared with `C1=COCCC1`, `O=C(O)c1ccc2cc(O)ccc2c1` is higher in “ratio activity, negative = inhibition” value: -1.53% for the first, 1.33% for the second.

First: CC(CN=Cc1ccccc1O)N=Cc1ccccc1O (stereo not given)
Second: CC(C)Oc1ccccc1O
The “ratio activity, negative = inhibition” value of the first is higher: 3.89% for the first, -2.32% for the second.

Going from `SCCOCCOCCS` to `OCCOc1cccc(OCCO)c1`, the “ratio activity, negative = inhibition” value rises from -2.61% to 1.42%.

First: COc1cc(CNC(=O)CCCC/C=C/C(C)C)ccc1O
Second: CCOc1ccccc1O
The “ratio activity, negative = inhibition” value of the first is higher: 7.53% for the first, 0.662% for the second.

Compared with `Sc1nc(S)nc(S)n1`, `Cc1cc(N)n(-c2ccccc2)n1` is higher in “ratio activity, negative = inhibition” value: -1.83% for the first, 13.2% for the second.

Going from `CCC(C(=O)O)c1ccc(N2Cc3ccccc3C2=O)cc1` (stereo not given) to `COc1ccc(/C=C/S(=O)(=O)NC(=O)c2ccc(C)cc2Cl)cc1`, the “ratio activity, negative = inhibition” value falls from 4.16% to 3.03%.

For `N#CCCCC(C#N)CCC#N` (stereo not given), the “ratio activity, negative = inhibition” value was -6.82%.

Compared with `CC(O)C(C)O` (stereo not given), `CC(C)Cc1nccs1` is higher in “ratio activity, negative = inhibition” value: -2.02% [at 80.4 µM] for the first, -0.0638% [at 80.4 µM] for the second.

In the case of `O=C1C=CCCC1`, the “ratio activity, negative = inhibition” value is reported as 3.38% [at 80.4 µM].
